Source: PubChem BioAssay
Rows were chosen to be rich in hits. Some 1.2% of all compounds tested hit in one or more screens of this group.
TrxR1 substrate = qHTS Assay for Substrates of Mammalian Selenoprotein Thioredoxin Reductase 1 (TrxR1): qHTS; Thioredoxin reductase 1, cytoplasmic (Rattus norvegicus), O89049; Potency, µM (doses to about 114 µM); purified TrxR1 substrate turnover, NADPH consumption readout; hit rate 0.01% among 390,000; AID 588456, 2011; note: nearly all actives have a fitted effect of over 50% in size
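Rat TrxR1, dispensed at 90 nM, was prereduced with 400 uM NADPH (final) for 5 min at ~22 deg C, then incubated with compound 15 min before 400 uM selenite. A first-read NADPH fluorescence drop versus no-compound background flagged substrates.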
GLS inh = qHTS for Inhibitors of Glutaminase (GLS); AID 624170, 2012; hit rate 0.21% among 410,000; Potency, µM (series often up to 45.5 µM), actives largely listed as inhibitors; GLS enzymatic activity, qHTS titration
Target sequence (O94925 whole entry, looked up): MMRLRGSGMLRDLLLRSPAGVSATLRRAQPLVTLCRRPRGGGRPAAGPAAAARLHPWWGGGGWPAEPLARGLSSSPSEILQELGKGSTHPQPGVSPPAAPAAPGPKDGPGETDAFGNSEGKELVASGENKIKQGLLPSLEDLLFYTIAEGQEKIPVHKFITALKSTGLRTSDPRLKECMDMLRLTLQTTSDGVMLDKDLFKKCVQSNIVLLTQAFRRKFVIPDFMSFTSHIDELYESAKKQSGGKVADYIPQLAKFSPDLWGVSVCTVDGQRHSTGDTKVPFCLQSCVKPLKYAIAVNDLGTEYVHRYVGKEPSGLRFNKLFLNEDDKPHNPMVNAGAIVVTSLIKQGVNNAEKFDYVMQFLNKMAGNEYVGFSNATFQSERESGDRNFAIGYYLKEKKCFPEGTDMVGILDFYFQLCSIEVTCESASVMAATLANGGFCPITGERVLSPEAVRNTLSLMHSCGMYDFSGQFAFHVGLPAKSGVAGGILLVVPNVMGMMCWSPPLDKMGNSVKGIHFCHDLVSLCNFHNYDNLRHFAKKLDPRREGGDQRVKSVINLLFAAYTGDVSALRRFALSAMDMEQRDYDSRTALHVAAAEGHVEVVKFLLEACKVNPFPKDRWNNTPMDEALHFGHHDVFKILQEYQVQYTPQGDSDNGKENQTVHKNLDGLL
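Glutamate formation by hKGA was monitored fluorometrically using coupled glutamate oxidase, HRP and Amplex Red. Substrate was added as 1 mM L-glutamine solution; incubation was 30 min at RT after an initial read.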
TrxR1 inh-1 = qHTS Assay for Inhibitors of Mammalian Selenoprotein Thioredoxin Reductase 1 (TrxR1): qHTS. AID 588453, 2011. hit rate 1% among 390,000. recombinant rTrxR1, NADPH fluorescence consumption, selenite substrate. Potency, µM (series often up to 114 µM), hits mostly inhibitors; note: nearly all actives have a fitted effect of over 65% in size
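Rat TrxR1 (90 nM in the dispensed reagent) was pre-reduced with 400 uM NADPH for 5 min at room temperature, then incubated with compound for 15 min. After 400 uM selenite was added, NADPH fluorescence (Ex 340/Em 450 nm) was followed for 8 min.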
mIDH1 inhibitor = qHTS for Inhibitors of mutant isocitrate dehydrogenase 1 (IDH1): qHTS. Isocitrate dehydrogenase [NADP] cytoplasmic (Homo sapiens), O75874. IDH1-R132H enzyme, NADPH consumption, diaphorase/resazurin fluorescence. Potency, µM (highest dose often 76.6 µM), most hits filed as inhibitors. hit rate 0.093% among 390,000. AID 602179, 2012; note: nearly all actives have a fitted effect of over 65% in size
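IDH1-R132H (0.5 ug/mL) preincubated 30 min with compound, then NADPH (0.016 mM) and alpha-KG (2 mM) added; 80 min at RT, pH 7.5. Remaining NADPH coupled via diaphorase/resazurin to fluorescence (540/590 nm); concentration-response curves normalized to no-enzyme control.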
GR inh = qHTS Assay for Inhibitors of Mammalian Selenoprotein Thioredoxin Reductase 1 (TrxR1): Counterassay in Glutathione Reductase (GR). activity change, negative = inhibition, % at 57.1 µM. shares compounds with TrxR1 inh-1. 55 tested, under 10 active. purified GR, DTNB reduction absorbance 405 nm kinetic. AID 652020, 2013
TrxR1 inh-2 = qHTS Assay for Inhibitors of Mammalian Selenoprotein Thioredoxin Reductase 1 (TrxR1): Hit Validation in Primary Screen. hit rate 50% among 55. shares compounds with TrxR1 inh-1. Potency, µM, usual class: inhibitors. recombinant TrxR1, NADPH fluorescence consumption, selenite substrate
TrxR1 insulin = qHTS Assay for Inhibitors of Mammalian Selenoprotein Thioredoxin Reductase 1 (TrxR1): Insulin MOA Assay; shares compounds with TrxR1 inh-1; TrxR1 Trx-coupled insulin reduction, NADPH absorbance 340 nm; Potency, µM; hit rate 20% among 55;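 active = compounds with a measured potency under 100 micromolar; inconclusive = filed, but no rule given; inactive = potency at or above that, or unmeasurable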
TrxR1 inh-3 = qHTS Assay for Inhibitors of Mammalian Selenoprotein Thioredoxin Reductase 1 (TrxR1): DTNB Assay; shares compounds with TrxR1 inh-1; Potency, µM; AID 652256, 2013; purified TrxR1, DTNB reduction, A412; hit rate 90% among 55;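 active = a half-inhibiting concentration could be measured and was below 100 µM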
IDH1 autofl = qHTS for Inhibitors of mutant isocitrate dehydrogenase 1 (IDH1): Cherrypicks Autofluorescence Interference; shares compounds with mIDH1 inhibitor; Resorufin detection reagent fluorescence interference, cell-free; inhibition of signal, % at 51.2 µM; 750 tested, under 10 active; AID 623980, 2012
IDH1 WT = qHTS for Inhibitors of mutant isocitrate dehydrogenase 1 (IDH1): Cherrypicks in WT IDH1; shares compounds with mIDH1 inhibitor; WT IDH1 enzyme, NADPH diaphorase/resazurin fluorescence; Potency, µM (doses to about 115 µM), usual class: inhibitors; hit rate 9% among 750; AID 623995, 2012; note: nearly all actives have a fitted effect of over 55% in size
IDH1 R132H conf = qHTS for Inhibitors of mutant isocitrate dehydrogenase 1 (IDH1): Confirmation of Cherrypicks. shares compounds with mIDH1 inhibitor. IDH1 R132H enzyme, NADPH diaphorase/resazurin fluorescence. Potency, µM (titrated, usually from 76.6 µM), usual class: inhibitors. hit rate 83% among 750. AID 624002, 2012; note: nearly all actives have a fitted effect of over 50% in size
Of the large screens only hits and unclear results are named; the others gave an inactive call (follow-up assays come after a bar, where shown). Unless noted, calls come from the whole dose curve; as a rule, active = well fitted curve in the direction sought with a large enough effect; inconclusive = small, poorly fitted or top-dose-only effect, or another doubt; inactive = no such curve, though single readings can be large; an effect the other way counts as inactive or inconclusive.

O=C(c1ccncc1)N1N=C(c2ccc(Br)cc2)CC1c1ccccc1O (stereo not drawn)	mIDH1 inhibitor 35µM | IDH1 autofl inactive | IDH1 WT inactive | IDH1 R132H conf 16µM
Cc1ccc(C(C(=O)NC2CCCCC2)N(C(=O)Cc2c[nH]c3ccccc23)c2ccccc2C)o1 (stereo not drawn)	mIDH1 inhibitor inconclusive | IDH1 autofl inactive | IDH1 WT inactive | IDH1 R132H conf 7.1µM
CC(=O)N(C)C1=C(N2CCOCC2)C(=O)c2ccccc2C1=O	none
CCN(CC)S(=O)(=O)c1ccc2c(c1)N(CC(=O)Nc1ccc(Cl)cc1)C(=O)C1CCCN21 (stereo not drawn)	mIDH1 inhibitor inconclusive | IDH1 autofl inactive | IDH1 WT inactive | IDH1 R132H conf 28µM
CC12CCC(=O)C=C1CCC1C2CCC2(C)C1CC1C3C(=O)N(Cc4ccccc4)C(=O)C3CC(=O)C12 (stereo not drawn)	none
COc1ccc(-c2cc(OC(=O)c3ccccc3Cl)c3c(C)oc(C)c3c(=O)c2)cc1OC	TrxR1 inh-1 inconclusive
Cc1cccc2c1N(CCOc1ccc(C(C)(C)C)cc1)C(=O)C2=O	mIDH1 inhibitor inconclusive | IDH1 autofl inactive | IDH1 WT inactive | IDH1 R132H conf 25µM
COc1ccc(C)cc1N(C(=O)c1snc(C(N)=O)c1N)C(C(=O)NC1CCCCC1)c1ccc(C)o1 (stereo not drawn)	mIDH1 inhibitor inconclusive | IDH1 autofl inactive | IDH1 WT inactive | IDH1 R132H conf 14µM
CCCOC(=O)CSC1=C(C#N)C(c2ccccc2OCC)C(C#N)C(=O)N1 (stereo not drawn)	mIDH1 inhibitor inconclusive | IDH1 autofl inactive | IDH1 WT inactive | IDH1 R132H conf 45µM
CCc1ccc(C2c3c(-c4ccccc4)n[nH]c3C(=O)N2c2ccc(C(=O)O)cc2)cc1 (stereo not drawn)	GLS inh 16µM, mIDH1 inhibitor 35µM | IDH1 autofl inactive | IDH1 WT 25µM | IDH1 R132H conf 7.1µM
Cc1ccc(Sc2c(O)c3ccccc3n(C)c2=O)cc1	none
COc1ccccc1N(C(=O)c1snc(C(N)=O)c1N)C(C(=O)NC1CCCCC1)c1cccc(OC)c1OC (stereo not drawn)	mIDH1 inhibitor inconclusive | IDH1 autofl inactive | IDH1 WT inactive | IDH1 R132H conf inconclusive
CSc1ccc(/C=N/Nc2nc(C)cc(=O)[nH]2)cc1	none
CCOC(=O)C1=C(C)OC2(O)c3ccccc3C(=O)C12O (stereo not drawn)	mIDH1 inhibitor inconclusive | IDH1 autofl inactive | IDH1 WT inactive | IDH1 R132H conf inconclusive
CCCCC(C(=O)NC1CCCC1)N(C(=O)c1snc(C(N)=O)c1N)c1ccc(C)cc1 (stereo not drawn)	mIDH1 inhibitor inconclusive | IDH1 autofl inactive | IDH1 WT inactive | IDH1 R132H conf inconclusive
COc1ccc(C(NC(=O)c2ccco2)c2ccc(OC)c(OC)c2)cc1 (stereo not drawn)	none
CN1CCN(C(c2cccc(Br)c2)c2sc3nc(-c4ccco4)nn3c2O)CC1 (stereo not drawn)	none
O=C(O)c1ccc(N2C(=O)c3[nH]nc(-c4ccccc4)c3C2c2ccccc2)cc1 (stereo not drawn)	GLS inh inconclusive
COc1ccc(C2c3c(-c4ccccc4)n[nH]c3C(=O)N2c2ccc(C(=O)O)cc2)cc1 (stereo not drawn)	mIDH1 inhibitor 52µM | IDH1 autofl inactive | IDH1 WT inconclusive | IDH1 R132H conf 45µM
Cc1cc(-c2ccccc2)n(-c2ccccc2)n1	none
Cc1ccccc1NS(=O)(=O)c1cc(C(=O)NCc2ccco2)ccc1C	none
Cc1ccccc1N(C(=O)Cc1c[nH]c2ccccc12)C(C(=O)NC1CCCCC1)c1ccco1 (stereo not drawn)	mIDH1 inhibitor inconclusive | IDH1 autofl inactive | IDH1 WT inactive | IDH1 R132H conf 13µM
CCCCOC(=O)CSC1=C(C#N)C(c2ccccc2OC)C(C#N)C(=O)N1 (stereo not drawn)	mIDH1 inhibitor inconclusive | IDH1 autofl inactive | IDH1 WT inactive | IDH1 R132H conf 45µM
COc1ccc(N(CC(=O)N2CCc3ccccc3C2)S(=O)(=O)c2ccc(C)cc2)cc1Cl	none
CCn1cc(S(=O)(=O)c2ccccc2)c(=O)c2cc(F)c(N3CCCCCC3)cc21	mIDH1 inhibitor inconclusive | IDH1 autofl inactive | IDH1 WT inactive | IDH1 R132H conf 20µM
CCOc1ccc(-c2cc3nc(C4CCN(C(=O)OC(C)(C)C)CC4)c(C(=O)O)cn3n2)cc1	mIDH1 inhibitor 16µM | IDH1 autofl inactive | IDH1 WT 79µM | IDH1 R132H conf 14µM
COc1cccc(C2c3c(-c4ccccc4)n[nH]c3C(=O)N2c2ccc(C(=O)O)cc2)c1 (stereo not drawn)	GLS inh inconclusive, mIDH1 inhibitor inconclusive | IDH1 autofl inactive | IDH1 WT inconclusive | IDH1 R132H conf 20µM
COC(=O)c1ccc([C@@H]2Nc3c(cccc3C(F)(F)F)[C@@H]3C=CC[C@@H]32)cc1	none
